Reference: PubChem BioAssay (NCATS)
Records with an inconclusive call do not appear. Unless noted, the call rests on the fitted dose curve; in most records, active means well fitted curve in either direction with a large enough effect (not every such curve was filed as active); inconclusive means small, poorly fitted or top-dose-only effect, or another doubt; inactive means flat fitted curve, though single readings scatter.

Assays:
[1] = AP1 Signaling Pathway (AID 357); settings: ME-180 AP-1-bla reporter, EGF-induced, beta-lactamase ratio, 5 h; at 17.2 µM (top of the series) unless noted;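 further: ME-180 reporter cells stimulated with EGF at its EC50 level; on the % scale 0 is the no-effect control and ±100 the full control effect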
Method in brief: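 In this screen, ME-180 cells in Opti-MEM with 0.5% dialyzed FBS received EC50 EGF and compound titrations for 5 h. AP-1 reporter beta-lactamase was detected via CCF4 ratio, giving AC50 for positive and negative modulators.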

[2] = Stat Signaling Pathway (AID 446); settings: ME-180 (cervical carcinoma) SIE beta-lactamase reporter, IL-6 stimulated, 5 h; at 17.2 µM (top of the series) unless noted;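 further: ME-180 cervical cancer cells given 40 pM IL-6 alongside compound; SIE-controlled beta-lactamase reporter measured as 460/530 nm FRET emission ratio; on the % scale 0 is the no-effect control and ±100 the full control effect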
Method in brief: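 FRET read-out (405 nm excitation, 460/530 nm emission) of a beta-lactamase reporter under a STAT-inducible element in ME-180 cervical carcinoma cells. Cells with compound receive 40 pM IL-6 for 5 h. Values are normalised to AC90 stimulation and AC90 JAK-inhibitor controls.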

[3] = target: Glucocorticoid receptor (Homo sapiens) (UniProt P04150); test: GR-GFP Redistribution (AID 450;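 active means compounds whose dose series gives a full or clear partial fitted curve of increased nuclear translocation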; further: potency means the concentration at half of the fitted maximal effect)
Sequence of Glucocorticoid receptor (Homo sapiens) (P04150 whole entry, looked up): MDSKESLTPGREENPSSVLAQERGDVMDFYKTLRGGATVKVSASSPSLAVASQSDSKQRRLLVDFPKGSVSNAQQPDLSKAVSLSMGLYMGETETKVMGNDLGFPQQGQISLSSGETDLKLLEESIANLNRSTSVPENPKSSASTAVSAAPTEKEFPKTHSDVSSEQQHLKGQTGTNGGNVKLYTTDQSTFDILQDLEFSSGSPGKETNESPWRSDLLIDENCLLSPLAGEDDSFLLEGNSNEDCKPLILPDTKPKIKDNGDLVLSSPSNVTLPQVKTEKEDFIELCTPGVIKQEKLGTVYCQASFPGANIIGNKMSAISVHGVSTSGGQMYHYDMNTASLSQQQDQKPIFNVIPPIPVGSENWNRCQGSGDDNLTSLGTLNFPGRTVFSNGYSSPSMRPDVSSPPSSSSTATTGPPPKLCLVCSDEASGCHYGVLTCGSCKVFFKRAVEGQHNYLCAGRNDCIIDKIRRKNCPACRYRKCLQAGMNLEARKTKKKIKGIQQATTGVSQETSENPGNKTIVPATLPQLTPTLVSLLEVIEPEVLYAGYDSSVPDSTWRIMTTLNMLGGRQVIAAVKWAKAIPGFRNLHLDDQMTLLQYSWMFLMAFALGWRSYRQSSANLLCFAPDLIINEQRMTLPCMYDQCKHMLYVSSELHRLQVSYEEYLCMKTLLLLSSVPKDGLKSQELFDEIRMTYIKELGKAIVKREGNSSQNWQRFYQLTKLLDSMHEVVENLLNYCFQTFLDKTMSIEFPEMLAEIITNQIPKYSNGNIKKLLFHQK

C=CCSc1nnc2n(CCc3ccccc3)c(=O)c3c4c(sc3n12)COC(C)(C)C4
inactive: activity change, negative = inhibition [1] -23.5% | activity, negative = inhibition [2] -18.1% | Potency [3] > 20.6 µM

CN(C)CCCN1C(=O)C(=O)/C(=C(/O)c2ccccc2)C1c1ccccn1 (stereo not given)
inactive: activity change, negative = inhibition [1] 7% | activity, negative = inhibition [2] 4.69% | Potency [3] > 20.6 µM

O=C1OC(Nc2ccc(Br)cc2F)c2ccccc21 (stereo not given)
inactive: activity change, negative = inhibition [1] 0.165% | activity, negative = inhibition [2] 2.24% | Potency [3] > 20.6 µM

CC(=O)OCC(=O)[C@@]1(O)CC[C@H]2[C@@H]3CCC4=CC(=O)CC[C@]4(C)[C@H]3[C@@H](O)C[C@@]21C
inactive: activity change, negative = inhibition [1] 11.1% | activity, negative = inhibition [2] -11.6% | Potency [3] > 20.6 µM

CCC12CN3CC(CC)(CN(C1)C3c1c(O)ccc3ccccc13)C2=O (stereo not given)
inactive: activity change, negative = inhibition [1] 2.68% | activity, negative = inhibition [2] -7.82% | Potency [3] > 20.6 µM

CCOc1ccc(-c2nn3c(-c4ccc(OC)cc4)nnc3s2)cc1
inactive: activity change, negative = inhibition [1] -1.24% | activity, negative = inhibition [2] 24.4% | Potency [3] > 20.6 µM

C=CCNc1nc(N2CCCCC2)c(C#N)c2c1CN(Cc1ccccc1)CC2
inactive: activity change, negative = inhibition [1] 1.37% | activity, negative = inhibition [2] -3.92% | Potency [3] > 20.6 µM

CC(C)(C)OC(=O)NCCC(=O)Oc1ccc2ccc(=O)oc2c1
inactive: activity change, negative = inhibition [1] 16.1% | activity, negative = inhibition [2] 12.7% | Potency [3] > 20.6 µM

CCOC(=O)/C=c1\s/c(=C(\C#N)C(=O)OCC)n(-c2ccccc2)c1=O
inactive: activity change, negative = inhibition [1] 2.08% | activity, negative = inhibition [2] -22.2% | Potency [3] > 20.6 µM

N#Cc1c(N)n(CCOC(=O)c2cccc(Br)c2)c2nc3ccccc3nc12
inactive: activity change, negative = inhibition [1] -0.25% | activity, negative = inhibition [2] 16.2% | Potency [3] > 20.6 µM

CCOC(=O)c1ccc(N=CC2=C(O)CC(c3ccco3)CC2=O)cc1 (stereo not given)
inactive: activity change, negative = inhibition [1] 2.87% | activity, negative = inhibition [2] -4% | Potency [3] > 20.6 µM

COC(=O)CSc1nc(-c2cccs2)ccc1C#N
inactive: activity change, negative = inhibition [1] -2.59% | activity, negative = inhibition [2] -2.18% | Potency [3] > 20.6 µM

CCOC(=O)c1[nH]c2ccc(Br)cc2c1NC(=O)CNC
inactive: activity change, negative = inhibition [1] 18.8% | activity, negative = inhibition [2] -1.05% | Potency [3] > 20.6 µM

CCN(CC)c1nc(-c2cccc(OC)c2O)nc2ccccc12
inactive: activity change, negative = inhibition [1] -20.9% | activity, negative = inhibition [2] -20% | Potency [3] > 20.6 µM

Cc1c(N=Cc2c(O)n(C3CCCCC3)c(=O)[nH]c2=O)c(=O)n(-c2ccccc2)n1C
inactive: activity change, negative = inhibition [1] -6.37% | activity, negative = inhibition [2] -1.79% | Potency [3] > 20.6 µM

CCC(C)Nc1nc(-c2cccc(OC)c2O)nc2ccccc12 (stereo not given)
inactive: activity change, negative = inhibition [1] -28.3% | activity, negative = inhibition [2] -18.2% | Potency [3] > 20.6 µM

O=c1/c(=C\c2cccn2-c2ccccc2)sc2nc3ccccc3n12
inactive: activity change, negative = inhibition [1] 2.64% | activity, negative = inhibition [2] 14.8% | Potency [3] > 20.6 µM

CC1(C)Cc2c(C#N)c(SCC(=O)c3ccccc3)nc(N3CCOCC3)c2CS1
inactive: activity change, negative = inhibition [1] -7.36% | activity, negative = inhibition [2] 0.377% | Potency [3] > 20.6 µM

COc1cccc(C(=O)OC2CCCN(C)C2)c1 (stereo not given)
inactive: activity change, negative = inhibition [1] -4.26% | activity, negative = inhibition [2] 4.49% | Potency [3] > 20.6 µM

CCOC(=O)c1[nH]c2ccccc2c1N=C(C)N(CC)CC
inactive: activity change, negative = inhibition [1] 4.17% | activity, negative = inhibition [2] 5.19% | Potency [3] > 20.6 µM

CCCSc1nc(N2CCCC2)c2c(c1C#N)CC(C)(C)OC2
inactive: activity change, negative = inhibition [1] -3.22% | activity, negative = inhibition [2] 6.07% | Potency [3] > 20.6 µM

CCCCCn1c2nc3ccccc3nc2c2c(=O)n(CC(C)C)cnc21
inactive: activity change, negative = inhibition [1] 2.71% | activity, negative = inhibition [2] -12.9% | Potency [3] > 20.6 µM

CCCSc1nnc2n(-c3ccccc3OC)c(=O)c3c4c(sc3n12)CCC4
inactive: activity change, negative = inhibition [1] 3.26% | activity, negative = inhibition [2] 15% | Potency [3] > 20.6 µM

Cc1ccc(CNc2oc(COc3ccccc3Cl)nc2C#N)cc1
inactive: activity change, negative = inhibition [1] 39.1% | activity, negative = inhibition [2] -8.99% | Potency [3] > 20.6 µM

CN1C2C=C3C(C#N)=C(N)C(C#N)(C#N)[C@@H](c4ccsc4)[C@@H]3C1CC2 (stereo not given in full)
inactive: activity change, negative = inhibition [1] 20.1% | activity, negative = inhibition [2] 3.71% | Potency [3] > 20.6 µM

N#Cc1c(-c2ccccc2Cl)cc(C2CC2)nc1N
inactive: activity change, negative = inhibition [1] 4.21% | activity, negative = inhibition [2] -2.15% | Potency [3] > 20.6 µM

N#C/C(C(=O)NCc1ccco1)=C1/SC(Cc2ccc(Cl)cc2)C(=O)N1c1ccccc1 (stereo not given)
inactive: activity change, negative = inhibition [1] -16.2% | activity, negative = inhibition [2] -13.4% | Potency [3] > 20.6 µM

Cc1nc(N2CCN(C(=O)c3ccc(Cl)cc3)CC2)c(C#N)c2c1COC(C)(C)C2
inactive: activity change, negative = inhibition [1] -10% | activity, negative = inhibition [2] -17.4% | Potency [3] > 20.6 µM

CCCCn1c(O)c(C=NCCCN(C)C)c(=O)[nH]c1=O
inactive: activity change, negative = inhibition [1] -1.31% | activity, negative = inhibition [2] 3.99% | Potency [3] > 20.6 µM

Cc1ccc(S(=O)(=O)N2CCC(N3CCCCCC3)CC2)cc1
inactive: activity change, negative = inhibition [1] 15.1% | activity, negative = inhibition [2] 10.2% | Potency [3] > 20.6 µM
